From PubChem BioAssay AID1159580 (chemical genetic matrix, 2015)
“And” between values parts separate entries of the source, which are not always exact repeats. Equal values may be shown once. Hit rate of the full screen: of about 5,500 compounds, about 2,000 (36%) were called active. Inconclusive results (about 18%) are left out. Rule as the data show it: active = normalized growth mostly below about 0.91 (no sharp cut-off); inconclusive = no clear call, values can overlap the other calls; inactive = mostly above about 0.92. The list shows a part of the results.

Experiment: chemical genetic growth profiling, strain panel (AID 1159580);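 also: tested at 20 µM; growth read once vehicle control cultures reached saturation at 30 °C; 1 = growth at the plate median or of vehicle wells; lower values mean less growth of the strain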
Settings: S. cerevisiae deletion strains, growth OD

Measured: normalized growth

CC(C)[C@@H]1CC[C@@H](C)C[C@H]1O
inactive: locus YAL021C, strain ccr4, active compounds read low 0.968 | locus YAL026C, strain drs2, active compounds read low 0.987 | locus YAL030W, strain snc1, active compounds read low 0.984 | locus YBL061C, strain skt5, active compounds read low 1.01 | locus YBR009C, strain hhf1, active compounds read low 0.998 | locus YBR021W, strain FUR4, active compounds read low 1.03 | locus YBR023C, strain chs3, active compounds read low 1.01 | locus YBR171W, strain sec66, active compounds read low 0.973 | locus YBR229C, strain ROT2, active compounds read low 1.01 | locus YBR231C, strain swc5, active compounds read low 0.988 | locus YBR279W, strain paf1, active compounds read low 0.998 | locus YCL011C, strain gbp2, active compounds read low 0.982 | locus YCL016C, strain dcc1, active compounds read low 0.995 | locus YCL029C, strain bik1, active compounds read low 1.01 | locus YCL061C, strain MRC1, active compounds read low 0.986 | locus YCL069W, strain vba3, active compounds read low 0.973 | locus YCR088W, strain abp1, active compounds read low 0.979 | locus YDL005C, strain med2, active compounds read low 0.98 | locus YDL035C, strain GPR1, active compounds read low 1.02 | locus YDL040C, strain nat1, active compounds read low 0.979 | locus YDL074C, strain BRE1, active compounds read low 0.997 | locus YDL101C, strain DUN1, active compounds read low 1.01 | locus YDL134C, strain PPH21, active compounds read low 1.01 | locus YDL185W, strain tfp1, active compounds read low 1.02 | locus YDL192W, strain arf1, active compounds read low 1.02 | locus YDR001C, strain nth1, active compounds read low 0.978 | locus YDR069C, strain doa4, active compounds read low 0.992 | locus YDR101C, strain arx1, active compounds read low 0.996 | locus YDR137W, strain rgp1, active compounds read low 0.898 | locus YDR150W, strain NUM1, active compounds read low 1.01 | locus YDR159W, strain sac3, active compounds read low 0.964 | locus YDR162C, strain NBP2, active compounds read low 1.02 | locus YDR195W, strain ref2 0.986 | locus YDR297W, strain sur2, active compounds read low 0.984 | locus YDR318W, strain mcm21, active compounds read low 1.02 | locus YDR334W, strain swr1, active compounds read low 0.951 | locus YDR335W, strain msn5, active compounds read low 0.984 | locus YDR388W, active compounds read low 1.01 | locus YDR392W, strain spt3, active compounds read low 0.958 | locus YDR502C, strain sam2, active compounds read low 1.01 | locus YEL003W, strain gim4, active compounds read low 0.989 | locus YEL037C, strain rad23, active compounds read low 0.968 | locus YEL061C, strain CIN8 (second series), active compounds read low 0.963 | locus YEL061C, strain CIN8, active compounds read low 1.01 | locus YER015W, strain faa2, active compounds read low 0.996 | locus YER016W, strain bim1, active compounds read low 0.992 | locus YER110C, active compounds read low 1.03 | locus YER111C, strain swi4, active compounds read low 0.961 | locus YER155C, strain BEM2 (second series), active compounds read low 0.94 | locus YER155C, strain BEM2, active compounds read low 1.01 | locus YER167W, strain BCK2, active compounds read low 1.02 | locus YFR010W, strain ubp6, active compounds read low 0.989 | locus YGL078C, strain dbp3, active compounds read low 1.02 | locus YGL086W, strain mad1, active compounds read low 1.01 | locus YGL167C, strain pmr1, active compounds read low 1 | locus YGL173C, strain kem1, active compounds read low 0.999 | locus YGL227W, strain vid30, active compounds read low 0.981 | locus YGL240W, strain doc1, active compounds read low 0.995 | locus YGL248W, strain PDE1, active compounds read low 0.992 | locus YGL253W, strain hxk2, active compounds read low 0.995 | locus YGR078C, strain PAC10, active compounds read low 0.975 | locus YGR135W, strain pre9, active compounds read low 1.04 | locus YGR229C, strain SMI1, active compounds read low 1.03 | locus YGR252W, strain gcn5, active compounds read low 1.03 | locus YHR013C, strain ard1, active compounds read low 1.03 | locus YHR027C, strain rpn1, active compounds read low 0.996 | locus YHR030C, strain SLT2, active compounds read low 1.01 and 0.979 | locus YHR079C, strain IRE1 (second series), active compounds read low 1.01 | locus YHR079C, strain IRE1, active compounds read low 0.991 | locus YHR094C, strain hxt1, active compounds read low 1.02 | locus YHR129C, strain ARP1, active compounds read low 1.01 | locus YHR142W, strain chs7, active compounds read low 0.988 | locus YHR200W, strain rpn10, active compounds read low 1.02 | locus YIL066C, strain RNR3, active compounds read low 0.994 | locus YIL073C, strain SPO22, active compounds read low 1.09 | locus YIL125W, strain kgd1, active compounds read low 1.01 | locus YIR030C, strain dcg1, active compounds read low 1.01 | locus YJL092W, strain hpr5, active compounds read low 0.977 | locus YJL095W, strain BCK1 (second series), active compounds read low 0.986 | locus YJL095W, strain BCK1, active compounds read low 0.972 and 0.985 | locus YJL115W, strain asf1, active compounds read low 0.981 | locus YJL129C, strain trk1, active compounds read low 0.937 | locus YJL134W, strain LCB3, active compounds read low 1.01 | locus YJL154C, strain vps35, active compounds read low 0.972 | locus YJL164C, strain tpk1, active compounds read low 0.998 | locus YJL166W, strain qcr8, active compounds read low 0.986 | locus YJL168C, strain set2, active compounds read low 1.01 | locus YJL187C, strain SWE1 (second series), active compounds read low 0.984 | locus YJL187C, strain SWE1, active compounds read low 0.99 | locus YJR043C, strain POL32, active compounds read low 1.02
